Laboratory results reported in PubChem BioAssay AID1159580 (chemical genetic matrix, 2015).
In all, about 5,500 compounds went through this assay and about 2,000 (36%) were called active. Another 18% or so got no clear call; they are omitted. The list shows a part of the results. A number with no mark means an inactive call. Cut-off read from the data, not from the text of the source: active = normalized growth mostly below about 0.91 (no sharp cut-off); inconclusive = no clear call, values can overlap the other calls; inactive = mostly above about 0.92.

Assay: chemical genetic growth profiling, strain panel (AID 1159580);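 note: tested at 20 µM; growth read once vehicle control cultures reached saturation at 30 °C; 1 = growth at the plate median or of vehicle wells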
Settings: growth OD

Q: Which results are given for `COc1ccc(C2C(=O)c3ccccc3C2=O)cc1`?
A: normalized growth (S. cerevisiae deletion strains, locus YJR066W, strain TOR1, stronger effect = lower value): 0.897; normalized growth (S. cerevisiae deletion strains, locus YJR075W, strain HOC1, stronger effect = lower value): 0.983; normalized growth (S. cerevisiae deletion strains, locus YKL009W, strain mrt4, stronger effect = lower value): 0.958; normalized growth (S. cerevisiae deletion strains, locus YKL068W, stronger effect = lower value): 0.987; normalized growth (S. cerevisiae deletion strains, locus YKL085W, strain MDH1 (second series), stronger effect = lower value): 0.983; normalized growth (S. cerevisiae deletion strains, locus YKL085W, strain MDH1, stronger effect = lower value): 0.983; normalized growth (S. cerevisiae deletion strains, locus YKL160W, strain elf1, stronger effect = lower value): 0.998; normalized growth (S. cerevisiae deletion strains, locus YKR001C, strain vps1, stronger effect = lower value): 1; normalized growth (S. cerevisiae deletion strains, locus YKR026C, strain gcn3, stronger effect = lower value): 0.96; normalized growth (S. cerevisiae deletion strains, locus YKR091W, strain srl3, stronger effect = lower value): 1.01; normalized growth (S. cerevisiae deletion strains, locus YLL001W, strain dnm1, stronger effect = lower value): 0.997; normalized growth (S. cerevisiae deletion strains, locus YLL026W, stronger effect = lower value): 0.966; normalized growth (S. cerevisiae deletion strains, locus YLL041C, strain sdh2, stronger effect = lower value): 0.982; normalized growth (S. cerevisiae deletion strains, locus YLR027C, strain aat2, stronger effect = lower value): 0.997; normalized growth (S. cerevisiae deletion strains, locus YLR039C, strain RIC1, stronger effect = lower value): 0.993; normalized growth (S. cerevisiae deletion strains, locus YLR058C, strain SHM2, stronger effect = lower value): 0.993; normalized growth (S. cerevisiae deletion strains, locus YLR102C, strain apc9, stronger effect = lower value): 0.989; normalized growth (S. cerevisiae deletion strains, locus YLR113W, strain HOG1, stronger effect = lower value): 0.767 (active); normalized growth (S. cerevisiae deletion strains, locus YLR221C, strain rsa3, stronger effect = lower value): 1; normalized growth (S. cerevisiae deletion strains, locus YLR258W, strain gsy2, stronger effect = lower value): 1.01; normalized growth (S. cerevisiae deletion strains, locus YLR262C, strain YPT6 (second series), stronger effect = lower value): 0.987; normalized growth (S. cerevisiae deletion strains, locus YLR262C, strain YPT6, stronger effect = lower value): 1.01; normalized growth (S. cerevisiae deletion strains, locus YLR268W, strain sec22, stronger effect = lower value): 1.01; normalized growth (S. cerevisiae deletion strains, locus YLR320W, strain mms22, stronger effect = lower value): 1.02; normalized growth (S. cerevisiae deletion strains, locus YLR330W, strain CHS5, stronger effect = lower value): 1; normalized growth (S. cerevisiae deletion strains, locus YLR342W, strain FKS1 (second series), stronger effect = lower value): 1.02; normalized growth (S. cerevisiae deletion strains, locus YLR342W, strain FKS1, stronger effect = lower value): 1; normalized growth (S. cerevisiae deletion strains, locus YLR357W, strain rsc2, stronger effect = lower value): 1.09; normalized growth (S. cerevisiae deletion strains, locus YLR370C, strain arc18, stronger effect = lower value): 1; normalized growth (S. cerevisiae deletion strains, locus YLR371W, strain rom2, stronger effect = lower value): 1.01; normalized growth (S. cerevisiae deletion strains, locus YLR384C, strain iki3, stronger effect = lower value): 0.992; normalized growth (S. cerevisiae deletion strains, locus YLR418C, strain cdc73, stronger effect = lower value): 0.957; normalized growth (S. cerevisiae deletion strains, locus YML016C, strain PPZ1, stronger effect = lower value): 1.01; normalized growth (S. cerevisiae deletion strains, locus YML032C, strain rad52, stronger effect = lower value): 1.01; normalized growth (S. cerevisiae deletion strains, locus YML120C, strain ndi1, stronger effect = lower value): 0.992; normalized growth (S. cerevisiae deletion strains, locus YML124C, strain tub3, stronger effect = lower value): 0.994; normalized growth (S. cerevisiae deletion strains, locus YMR058W, strain fet3, stronger effect = lower value): 0.979; normalized growth (S. cerevisiae deletion strains, locus YMR078C, strain ctf18, stronger effect = lower value): 0.99; normalized growth (S. cerevisiae deletion strains, locus YMR125W, strain sto1, stronger effect = lower value): 0.994; normalized growth (S. cerevisiae deletion strains, locus YMR129W, stronger effect = lower value): 0.972; normalized growth (S. cerevisiae deletion strains, locus YMR205C, strain PFK2, stronger effect = lower value): 1.01; normalized growth (S. cerevisiae deletion strains, locus YMR223W, strain ubp8, stronger effect = lower value): 0.976; normalized growth (S. cerevisiae deletion strains, locus YMR231W, strain pep5, stronger effect = lower value): 1.02; normalized growth (S. cerevisiae deletion strains, locus YMR307W, strain GAS1, stronger effect = lower value): 1.04; normalized growth (S. cerevisiae deletion strains, locus YNL067W, strain RPL9B, stronger effect = lower value): 0.932; normalized growth (S. cerevisiae deletion strains, locus YNL071W, strain lat1, stronger effect = lower value): 0.986; normalized growth (S. cerevisiae deletion strains, locus YNL128W, strain TEP1, stronger effect = lower value): 0.977; normalized growth (S. cerevisiae deletion strains, locus YNL153C, strain GIM3, stronger effect = lower value): 0.997; normalized growth (S. cerevisiae deletion strains, locus YNL183C, strain NPR1, stronger effect = lower value): 0.882; normalized growth (S. cerevisiae deletion strains, locus YNL209W, strain ssb2, stronger effect = lower value): 0.992; normalized growth (S. cerevisiae deletion strains, locus YNL233W, strain BNI4, stronger effect = lower value): 1; normalized growth (S. cerevisiae deletion strains, locus YNL248C, strain rpa49, stronger effect = lower value): 1.05; normalized growth (S. cerevisiae deletion strains, locus YNL250W, strain rad50, stronger effect = lower value): 0.987; normalized growth (S. cerevisiae deletion strains, locus YNL271C, strain bni1, stronger effect = lower value): 0.983; normalized growth (S. cerevisiae deletion strains, locus YNL298W, strain CLA4, stronger effect = lower value): 0.976; normalized growth (S. cerevisiae deletion strains, locus YNL307C, strain MCK1, stronger effect = lower value): 1.01; normalized growth (S. cerevisiae deletion strains, locus YNL322C, strain KRE1 (second series), stronger effect = lower value): 0.961; normalized growth (S. cerevisiae deletion strains, locus YNR049C, strain mso1, stronger effect = lower value): 0.982; normalized growth (S. cerevisiae deletion strains, locus YNR052C, strain pop2, stronger effect = lower value): 0.987; normalized growth (S. cerevisiae deletion strains, locus YOL012C, strain htz1): 0.937; normalized growth (S. cerevisiae deletion strains, locus YOL147C, strain pex11, stronger effect = lower value): 0.992; normalized growth (S. cerevisiae deletion strains, locus YOR001W, strain rrp6, stronger effect = lower value): 1.02; normalized growth (S. cerevisiae deletion strains, locus YOR061W, strain CKA2, stronger effect = lower value): 0.999; normalized growth (S. cerevisiae deletion strains, locus YOR069W, strain VPS5, stronger effect = lower value): 0.997; normalized growth (S. cerevisiae deletion strains, locus YOR070C, strain gyp1, stronger effect = lower value): 1; normalized growth (S. cerevisiae deletion strains, locus YOR080W, strain dia2, stronger effect = lower value): 1.02; normalized growth (S. cerevisiae deletion strains, locus YOR083W, strain WHI5, stronger effect = lower value): 1.01; normalized growth (S. cerevisiae deletion strains, locus YOR106W, strain vam3, stronger effect = lower value): 1.04; normalized growth (S. cerevisiae deletion strains, locus YOR136W, strain idh2, stronger effect = lower value): 0.984; normalized growth (S. cerevisiae deletion strains, locus YOR144C, strain elg1, stronger effect = lower value): 0.997; normalized growth (S. cerevisiae deletion strains, locus YOR184W, strain ser1, stronger effect = lower value): 0.998; normalized growth (S. cerevisiae deletion strains, locus YOR231W, strain MKK1, stronger effect = lower value): 0.878; normalized growth (S. cerevisiae deletion strains, locus YOR265W, strain rbl2, stronger effect = lower value): 0.995; normalized growth (S. cerevisiae deletion strains, locus YOR270C, strain vph1, stronger effect = lower value): 1.07; normalized growth (S. cerevisiae deletion strains, locus YOR290C, strain snf2, stronger effect = lower value): 1; normalized growth (S. cerevisiae deletion strains, locus YOR316C, strain cot1, stronger effect = lower value): 0.983; normalized growth (S. cerevisiae deletion strains, locus YPL051W, strain arl3, stronger effect = lower value): 1.03; normalized growth (S. cerevisiae deletion strains, locus YPL078C, strain atp4, stronger effect = lower value): 1; normalized growth (S. cerevisiae deletion strains, locus YPL106C, strain sse1, stronger effect = lower value): 1.03; normalized growth (S. cerevisiae deletion strains, locus YPL240C, strain hsp82, stronger effect = lower value): 0.984; normalized growth (S. cerevisiae deletion strains, locus YPL256C, strain CLN2, stronger effect = lower value): 0.817 (active); normalized growth (S. cerevisiae deletion strains, locus YPR119W, strain clb2, stronger effect = lower value): 0.998; normalized growth (S. cerevisiae deletion strains, locus YPR141C, strain kar3, stronger effect = lower value): 0.977; normalized growth (S. cerevisiae deletion strains, locus YPR163C, strain tif3, stronger effect = lower value): 0.995; normalized growth (S. cerevisiae deletion strains, locus YPR167C, strain met16, stronger effect = lower value): 0.998; normalized growth (S. cerevisiae deletion strains, strain wtn01, stronger effect = lower value): 0.991; normalized growth (S. cerevisiae strains, strain wild type, stronger effect = lower value): 1
